Test results as given in PubChem BioAssay AID504466 (National Center for Advancing Translational Sciences (NCATS), 2011).
The whole screen tested about 330,000 compounds, of which about 4,200 (1.3%) were called active. About 6% were inconclusive and are not listed. The call rests on the fitted dose curve; in most records, active means well fitted activation curve with a large enough effect; inconclusive means small, poorly fitted or top-dose-only effect; inactive means no such curve, though single readings can be large or run the other way. This excerpt belongs to a sample that is enriched for actives.

Test: qHTS screen for small molecules that induce genotoxicity in human embryonic kidney (HEK293T) cells expressing luciferase-tagged ELG1; further: nearly all actives have a fitted effect of over 60% in size; on activity change, positive = activation: % of control where 0% means no effect
Details: HEK293T ELG1-luciferase reporter, luminescence, 16 h; series mostly up to 46 µM; activity change, positive = activation: at the top concentration
Procedure, shortened: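 Genotoxicity was scored as increased ELG1-luciferase reporter signal, measured by ONE-Glo luminescence (30 min, room temperature). Compound or vehicle exposure of the HEK293T reporter cells lasted 16 hr at 37°C.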
Potency means the concentration at half of the fitted maximal effect.

Row | SMILES | activity change, positive = activation | Potency
1 | COc1cc(/C=N/O)ccc1OCc1ccc([N+](=O)[O-])cc1 | – | 9.2 µM (active)
2 | O=C(c1cc(-c2ccc(O)cc2)on1)N1CCOCC1 | – | 4.61 µM (active)
3 | COc1ccccc1N1CCN(C(=O)CSc2ncnc3c2cnn3-c2ccc(C)c(C)c2)CC1 | 0.292% (inactive) | –
4 | COc1ccccc1-c1cc(C(=O)N2CCCCC2)no1 | – | 3.66 µM (active)
5 | Cc1cnc(C(=O)OCC(=O)N2CCc3ccccc32)cn1 | 1.68% (inactive) | –
6 | CC(=O)c1ccc(S(=O)(=O)N2CCN(C(=O)/C=C/c3ccc4ccccc4n3)CC2)cc1 | -6.07% (inactive) | –
7 | N/C(=N\OC(=O)Cc1ccc([N+](=O)[O-])cc1)c1ccccn1 | 12% (inactive) | –
8 | O=C(NCCOc1ccccc1)c1ccccc1 | – | 1.64 µM (active)
9 | O=C1CSc2ccc(C(=O)NCc3ccccn3)cc2N1 | 6.33% (inactive) | –
10 | CCOC(=O)c1cnc(SCc2nc(N)nc(Nc3ccc(OC)cc3)n2)nc1N | 4.89% (inactive) | –
11 | Cc1ccc(C(=O)COc2cccc(NC(=O)c3ccco3)c2)cc1 | 3.01% (inactive) | –
12 | O=C(NNS(=O)(=O)c1c(F)cc(F)c(Cl)c1F)C12CC3CC(CC(C3)C1)C2 | -0.967% (inactive) | –
13 | CCN(C(=O)CSc1cccc[n+]1[O-])c1ccccc1 | 11.6% (inactive) | –
14 | Cc1ccc(-c2nnc(SC(C)C#N)n2N)cc1 (stereo not given) | 13.4% (inactive) | –
15 | CCCc1cc(=O)[nH]c(SCC(=O)Nc2ccc(S(=O)(=O)N3CCCC3)cc2)n1 | -0.499% (inactive) | –
16 | COc1ccc(NC(=O)COC(=O)c2n[nH]c3ccccc23)c(OC)c1 | -1.81% (inactive) | –
17 | O=C(NNc1ncnc2c1cnn2-c1ccccc1)c1ccco1 | 33.8% (inactive) | –
18 | CN(C(=O)COC(=O)Cc1ccccc1[N+](=O)[O-])C1CCS(=O)(=O)C1 (stereo not given) | 1.71% (inactive) | –
19 | Cc1ccc(Cc2nc(-c3cccc(C)c3)no2)cc1 | – | 16.4 µM (active)
20 | COc1ccc(C)cc1NC(=O)CSc1cccc[n+]1[O-] | 5.29% (inactive) | –
21 | CCN(CC)C(=O)[C@H]1CC(CC(=O)NCc2ccco2)C(=O)N2CCc3c([nH]c4ccccc34)[C@]12C (stereo not given in full) | 0.825% (inactive) | –
22 | Cc1ccc(OCC(=O)Nc2ccc(-c3nc4ncccc4o3)cc2)cc1 | 5.43% (inactive) | –

Row | SMILES | activity change, positive = activation | Potency
23 | O=C(COC(=O)c1cc(S(=O)(=O)N2CCOCC2)ccc1F)NC1CC1 | 1.88% (inactive) | –
24 | CCNC(=S)N1CCN(S(=O)(=O)c2ccc(Cl)s2)CC1 | -6.92% (inactive) | –
25 | CCc1ccc2oc(-c3ccc(N)cc3)nc2c1 | – | 0.206 µM (active)
26 | CC(Sc1ccccc1F)C(=O)Nc1cccc(S(=O)(=O)N2CCOCC2)c1 (stereo not given) | -0.0904% (inactive) | –
27 | O=C(Nc1cc(S(=O)(=O)N2CCOCC2)ccc1N1CCOCC1)c1c(F)cccc1Cl | -0.0492% (inactive) | –
28 | Oc1ccc(N=Cc2sc3ccccc3c2Cl)cc1 | -1.68% (inactive) | –
29 | CCN(C[C@H]1N[C@@](Cc2ccccc2)(C(=O)OC)[C@H]2C(=O)N(Cc3ccccc3)C(=O)[C@@H]12)C(=O)c1ccc(C)cc1 | -3.2% (inactive) | –
30 | O=C(c1cnn(-c2ccc(Cl)cc2)c1)c1ccccc1O | – | 7.3 µM (active)
31 | Cc1ccnc(NC(=O)c2ccco2)n1 | 4.05% (inactive) | –
32 | CCOC(=O)C1CCN(C(=O)CN2C(=O)NC(C)(c3ccc4cc(OC)ccc4c3)C2=O)CC1 (stereo not given) | -5.31% (inactive) | –
33 | COc1ccc2nc(NC(=O)[C@@H]3CCCN3C(=O)c3cccs3)sc2c1 | -1.22% (inactive) | –
34 | COc1ccc(-c2nc(-c3ccccc3)no2)c(OC)c1 | – | 0.058 µM (active)
35 | CCCCC[C@@H]1C=C(C(=O)O)[C@H](c2ccc(C#N)cc2)N1S(=O)(=O)c1ccc(C)cc1 | 0.217% (inactive) | –
36 | CN1CCN(c2ccc(NC(=O)c3ccc4c(c3)[nH]c(=O)n4Cc3ccc(F)cc3)cc2)CC1 | -2.36% (inactive) | –
37 | CCc1nc(Nc2ccc(NC(C)=O)cc2)c2oc3ccccc3c2n1 | -0.226% (inactive) | –
38 | COC(=O)c1sc(NC(=O)c2csc3c2CCCC3)nc1C | – | 2.59 µM (active)
39 | Cc1ccc(S(=O)(=O)N2C[C@@H]3CCCC[C@@H]3[C@@H](C)[C@H]2c2cn(Cc3ccccc3)c3ccc(F)cc23)cc1 | -5.58% (inactive) | –
40 | COc1ccccc1N=Cc1c(O)c2ccccc2oc1=O | 0.524% (inactive) | –
41 | O=C1OC[C@@H]2CCCN2C(=O)[C@H](CC(=O)N(CCO)Cc2ccccc2)C/C=C\CC[C@@H]1Cc1ccc(F)cc1 | -3.58% (inactive) | –
42 | Cc1ccc(C(=O)NCC(=O)NC2CC2)cc1 | 3.52% (inactive) | –
43 | Cc1ccc(C)c(NC(=O)c2ccc(OC(=O)c3ccco3)cc2)c1 | 1.15% (inactive) | –
44 | COc1ccc(-n2cnc3cc(C(=O)NC4CCCC4)ccc32)cc1 | 12.1% (inactive) | –

Row | SMILES | activity change, positive = activation | Potency
45 | C/C(=N\NC(=O)c1ccccc1F)c1ccccn1 | – | 3.66 µM (active)
46 | Cc1ccccc1C(=O)Nc1ccccc1Sc1ccccc1 | 1.91% (inactive) | –
47 | O=C(COC(=O)c1n[nH]c2ccccc12)NCc1ccccc1 | 7.07% (inactive) | –
48 | Cc1ccc(-c2csc(-c3c[nH]c4ccccc34)n2)cc1 | – | 23.1 µM (active)
49 | Cc1ccoc1C(=O)Nc1cccc(Oc2ccccc2)c1 | – | 9.2 µM (active)
50 | O=C(N=C1SC2CS(=O)(=O)CC2N1c1ccccc1)c1ccccc1 (stereo not given) | 5.92% (inactive) | –
51 | COc1ccccc1CSc1nc2ccccc2[nH]1 | – | 23.1 µM (active)
52 | O=C(NCCc1cccc(F)c1)C1CCCN(c2nc3ccccc3s2)C1 (stereo not given) | -3.62% (inactive) | –
53 | Cc1cc(=O)oc2cc(OCCC[n+]3ccccc3)ccc12 | 2.93% (inactive) | –
54 | Cc1nc2ccc(NC(=O)c3cccc(S(=O)(=O)N4CCOCC4)c3)cc2s1 | -6.82% (inactive) | –
55 | O=C(Nn1cnc2ccccc2c1=O)c1ccccc1 | 2.68% (inactive) | –
56 | O=C(CSc1ccc([N+](=O)[O-])cn1)Nc1ccc(N2CCOCC2)cc1 | -1.03% (inactive) | –
57 | NC(=O)Nc1ccc(C(=O)OCC(=O)NC2CCCc3ccccc32)cc1 (stereo not given) | -0.511% (inactive) | –
58 | COC(=O)c1ccc(OC(=O)c2cnccn2)cc1 | 0.398% (inactive) | –
59 | Cc1cc(CO)nn1-c1ccc([N+](=O)[O-])cc1 | -0.0391% (inactive) | –
60 | C[C@@H]1CN([C@@H](C)CO)C(=O)c2cc(NC(=O)C3CC3)ccc2O[C@H]1CN(C)C | 3.36% (inactive) | –
61 | Cc1nn(Cc2ccc(Cl)c(Cl)c2)c(C)c1NC(=O)c1cc(C2CC2)on1 | 2.15% (inactive) | –
62 | COc1ccc(-c2noc(CCC(=O)N3CCN(c4cccc(C)c4)CC3)n2)cc1 | -4.97% (inactive) | –
63 | CCCN(C(=O)CSc1nnc(N)s1)c1c(N)n(Cc2ccccc2)c(=O)[nH]c1=O | -2% (inactive) | –
64 | C=CC[C@H](CC(=O)N(CCO)Cc1ccccc1)C(=O)N[C@@H](COC(=O)[C@@H](CC=C)Cc1ccc(F)cc1)Cc1ccccc1 | -6.21% (inactive) | –
65 | COc1ccc(/C=C(\C#N)C(=O)ONC2=NCCCCC2)cc1 | -2.29% (inactive) | –
